# In PubChem BioAssay AID940 (Emory University Molecular Libraries Screening Center, 2007):
# The whole screen tested about 260,000 compounds, of which about 2,200 (0.85%) were called active.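 The calls were made as follows: active = compounds whose cAMP rise, as percent of the full-agonist control response, exceeds 60; inactive = the rest.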 The full list was thinned out, with actives kept by preference.
# Target: Prostaglandin E2 receptor EP2 subtype (Homo sapiens) (UniProt P43116)
# Assay: modulation of human EP2 prostaglandin signaling – cell-based, HTRF cAMP, PGE2 stimulation, primary screen (AID 940);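 also: rat C6 glioma line stably carrying human EP2 under a CMV promoter; the protocol text gives 20 µM as final concentration; 100% = response of wells given 1 µM PGE2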
# Settings: EP2-expressing cells, cAMP HTRF FRET, PGE2 co-stimulation; at 25 µM; active compounds read high
# Chain of Prostaglandin E2 receptor EP2 subtype (Homo sapiens) (P43116 whole entry, looked up): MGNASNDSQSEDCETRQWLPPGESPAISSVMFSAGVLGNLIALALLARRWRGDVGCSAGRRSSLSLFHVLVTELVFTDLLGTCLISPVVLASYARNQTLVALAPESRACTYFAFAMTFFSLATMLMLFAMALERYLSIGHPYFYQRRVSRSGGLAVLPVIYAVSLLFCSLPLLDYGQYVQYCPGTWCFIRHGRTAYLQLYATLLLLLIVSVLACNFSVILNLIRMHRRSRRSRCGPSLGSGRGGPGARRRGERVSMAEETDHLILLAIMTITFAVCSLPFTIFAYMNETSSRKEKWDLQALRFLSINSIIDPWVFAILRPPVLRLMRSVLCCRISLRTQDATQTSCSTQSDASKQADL
row,Structure (SMILES),induction
1,CC1CCN(c2nc3c(c(=O)[nH]2)CCN(Cc2c(O)ccc4ccccc24)C3)CC1,-22.9% (inactive)
2,Cc1cc(-c2cncnc2C2CCCN(CC(=O)Nc3cc(C)on3)C2)on1 (stereo not drawn),0.23% (inactive)
3,COc1ccc(NCc2nnc(SCC(=O)Nc3ccccc3OC)n2C)cc1,-42.3% (inactive)
4,CCN1c2ncccc2C(=O)NC12CCN(C(=O)c1cccc3c1C(=O)N(C)C3)CC2,-5.04% (inactive)
5,CC(=O)c1ccc(S(=O)(=O)N2CCC(n3c(C)nc4cc(F)ccc43)CC2)cc1,-40.5% (inactive)
6,CCn1cc(S(=O)(=O)N2CCC(CCc3ccc(C(=O)O)cc3)CC2)c(C)n1,-33.1% (inactive)
7,CC1(C)CCC[C@@]2(C)C1[C@@H](O)C[C@]1(C)C2CC[C@@H]2[C@@]3(C)CC[C@H](C(C)(C)O)[C@@H]3CC[C@@]21C (stereo partly drawn),16.7% (inactive)
8,CCOC(=O)c1c(C2CC2)csc1NC(=O)CSCc1c(C)noc1C,75.9% (active)
9,CCOC(=O)C1=C(CN2CCc3ccccc32)NC(=O)NC1c1ccc(Cl)cc1 (stereo not drawn),68.2% (active)
10,COc1cccc(/C(O)=C2/C(=O)C(=O)N(CCN(C)C)C2c2ccco2)c1 (stereo not drawn),2.05% (inactive)
11,Cc1ccc2nc(NC(=O)c3c(O)c4cccc5c4n(c3=O)CC5)sc2c1,-11.9% (inactive)
12,COc1ccccc1NC(=S)N1CCN(C(c2ccccc2)c2ccccc2)CC1,61.4% (active)
13,COc1cc(C2NC(=O)NC(C)=C2C(=O)Nc2cc(Cl)ccc2C)cc(OC)c1OC (stereo not drawn),-22.7% (inactive)
14,COc1ccc(OC)c(CC(=O)N2CCC(c3ccc4c(c3)OCO4)CC2)c1,-2.54% (inactive)
15,CCCN(CC)c1nc2c(C)cccn2c(=O)c1/C=C1\SC(=S)N(CCCOC)C1=O,23% (inactive)
16,O=C(Cc1cccs1)Nc1nnc(-c2ccccc2Cl)s1,-20% (inactive)
17,O=C(COC(=O)c1ccccn1)Nc1cccc2ccccc12,-6.19% (inactive)

row,Structure (SMILES),induction
1,CC1=CC(C)(C)N(C(=O)CSc2nnc(-c3ccccc3)o2)c2ccc(C)cc21,61.5% (active)
2,CCn1c(COc2ccc(OC)cc2)nnc1SC(C)C(=O)Nc1ccccc1C (stereo not drawn),28.9% (inactive)
3,Fc1ccc(N2N=C(c3cccs3)CC2c2ccco2)c(F)c1 (stereo not drawn),63.6% (active)
4,COC(=O)c1c(NC(=O)C2CC2)sc(C(=O)Nc2cc(C)ccc2C)c1C,-75.5% (inactive)
5,C=C(C)CC(Nc1ccc(C)cc1)c1ccco1 (stereo not drawn),61.3% (active)
6,O=c1cc(N2CCCCC2)c(-c2ccccc2)nn1Cc1cccc(F)c1,90% (active)
7,CCN1CCCC1CN(Cc1ccccn1)Cc1cccn1-c1ccncc1 (stereo not drawn),7.11% (inactive)
8,CCC1(CC)Cc2ccccc2-c2nc3ccccc3c(=O)n21,22.9% (inactive)
9,NC(=O)C1CCN(Cc2nnnn2Cc2ccccc2)CC1,25.5% (inactive)
10,O=C(CN1C(=O)C2CCCN2S(=O)(=O)c2ccccc21)NCCc1ccccc1 (stereo not drawn),-13.3% (inactive)
11,CCN(CC)CCN(Cc1cc2cccc(C)c2[nH]c1=O)C(=S)NCCOC,-15.8% (inactive)
12,Cc1cc(C)nc(N2CCC(C(=O)NCC(N)=O)CC2)n1,-4.46% (inactive)
13,O=C(/C=C/c1ccccc1)N/C(=C/c1ccccc1)C(=O)Nc1ccccc1O,-4.9% (inactive)
14,CCOCCCNC(=O)CSc1ncnc2c1sc1nc3ccccc3cc12,-36% (inactive)
15,Cc1ccccc1C(=O)Nc1ccc(N2CCCCCC2)cc1,-79.9% (inactive)
16,CCn1nnnc1SCC(=O)Nc1cccc(C(C)=O)c1,-7.36% (inactive)
